This passage reports Potency, activity and activity change, negative = inhibition results from PubChem BioAssay (NCATS).

The nature of experiment [1]: Primary qHTS for inhibitors of nuclear receptor binding SET domain protein 2 (NSD2) in an RCH-ACV wild type WT cells (2C) (AID 1645877). Further: nearly all actives have a fitted effect of over 70% in size. Further: potency means the concentration at half of the fitted maximal effect. In general terms: Quantitative high-throughput screening tests each substance at several concentrations.
The target in experiment [2] is Catechol O-methyltransferase (Homo sapiens) (UniProt P21964). Put plainly: Confirmatory Screen for Target Class Profiling of Small Molecule Inhibitors of Methyltransferases (AID 1745852; calls by dose curve; further: potency means the concentration at half of the fitted maximal effect; on activity change, negative = inhibition: on the % scale 0 is the no-effect control and ±100 the full control effect). To be noted: MTase-Glo luminescence, SAH detection, recombinant enzyme; measured here: COMT max response; stronger effect = lower value.
Experiment [3] addresses Guanidinoacetate N-methyltransferase (Homo sapiens) (UniProt Q14353). Described as above. To be noted: activity change, negative = inhibition: at 57.3 µM (top of the series) unless noted.
Experiment [4] addresses Nicotinamide N-methyltransferase (Homo sapiens) (UniProt P40261). The description is as above. To be noted: MTase-Glo luminescence, SAH detection, recombinant enzyme; measured here: NNMT max response; stronger effect = lower value.
Experiment [5] deals with Phenylethanolamine N-methyltransferase (Homo sapiens) (UniProt P11086). The experiment is described as above. Conditions: MTase-Glo luminescence, SAH detection, recombinant enzyme; measured here: PNMT max response; stronger effect = lower value.
The target of experiment [6] is Glutathione peroxidase 1 (Homo sapiens) (UniProt P07203). Put plainly: Primary qHTS Assay for Inhibitors of Recombinant Selenoprotein Glutathione Peroxidase 1 (GPX1) (AID 1845191). Further: nearly all actives have a fitted effect of over 65% in size. In a few lines:
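NADPH consumption tracked by fluorescence at 340/450 nm between t=0 and t=15 min, room temperature. Final mix: 10 nM GPX1, 100 nM glutathione reductase, 1 mM GSH, 0.5 mM NADPH, 0.5 mM cumene hydroperoxide, 0.01% BSA; 30 min compound–enzyme preincubation.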

Experiment [7] has as its target Phospholipid hydroperoxide glutathione peroxidase GPX4 (Homo sapiens) (UniProt P36969). The experiment is described as follows: Primary qHTS Assay for Inhibitors of Recombinant Selenoprotein Glutathione Peroxidase 4 (GPX4) (AID 1845192). Further: nearly all actives have a fitted effect of over 65% in size. On activity change, negative = inhibition: on the % scale 0 is the no-effect control and ±100 the full control effect. The gist of the method: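 NADPH consumption followed by fluorescence at 340/450 nm, t=0 and after 15 min at room temperature. Reaction started with cumene hydroperoxide (0.5 mM final) after 30 min compound–GPX4 preincubation; final 200 nM GPX4, 100 nM GR, 1 mM GSH, 0.5 mM NADPH.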

Experiment [8] deals with Luciferin 4-monooxygenase (Photinus pyralis) (UniProt P08659). The experiment is described as follows: Primary firefly luciferase (FLuc) qHTS assay for identification of artifact compounds. (AID 1845220). Further: nearly all actives have a fitted effect of over 60% in size. Further: potency means the concentration at half of the fitted maximal effect. In a few lines: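 FLuc 10 nM; luciferin 10 uM; ATP 10 uM; Tris-acetate pH 7.6, Mg-acetate 10 mM; 15 min RT preincubation; 5 min reaction; luminescence.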
Experiment [9] can be described thus: Primary fluorescence-based thiol-reactive (MSTI) qHTS assay for identification of artifact compounds. (AID 1845221). Further: nearly all actives have a fitted effect of over 65% in size. Further: potency means the concentration at half of the fitted maximal effect. In a few lines: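 Compounds were incubated 1 h at room temperature in the dark with the MSTI probe (4 uM) in PBS pH 7.4, 2% DMSO. Signals were normalized between Acetyl-MSTI and MSTI.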
Experiment [10] concerns Nanoluciferase (engineered Oplophorus gracilirostris luciferase). The experiment is described as follows: Primary Nanoluciferase (NLuc) qHTS assay for identification of artifact compounds. (AID 1845222).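 Further: NLuc secreted into diluted conditioned medium of S16 cells; 0% = DMSO and -100% = no enzyme.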 The gist of the method: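 NLuc from S16 cell medium (1:55) plus test compounds, 15 min, room temperature. Luminescence after Nano-Glo (1:100) addition, 5 min.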
A short description of experiment [11]: NCATS anti-infectives library activity on HEK293 viability as a counter-qHTS vs the C. elegans viability qHTS (AID 1745854).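 Further: HEK293 cells exposed to compounds for 24 hr before the viability read; on the % scale 0 is the no-effect control and ±100 the full control effect.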 The gist of the method:
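Compound titrations (final up to 41.7 uM) were incubated with HEK293 cells for 24 hr at 37C under 5% CO2. Viable cells were quantified with CellTiter-Glo after 10 min at ambient temperature.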

Experiment [12] is described as follows: NCATS anti-infectives library activity on the primary C. elegans qHTS viability assay (AID 1745855; calls by dose curve; further: potency means the concentration at half of the fitted maximal effect). The gist of the method:
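Titration-based screen in worms: eggs hatched overnight in M9, L1 larvae fed TOP10 capsules in S medium with compound, incubated 21 °C for 7 days; fluorescent objects gated by size and intensity at days 0, 3 and 7.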

A short description of experiment [13]: Primary redox qHTS assay for identification of artifact compounds. (AID 1845223).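 Further: 0% = DMSO and 100% = reference compound.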 The gist of the method:
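Redox-cycling detection via DTT (250 uM final) oxidation coupled to Amplex Red (25 uM)/HRP (250 mU/mL) in HBSS. 15 min preincubation plus 30 min after DTT, room temperature. Ex/Em 525/598 nm; 4-parameter Hill fit against DMSO and 10 uM DA3003.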

Structures are written as SMILES. Where “and” joins values, the source holds several entries; their conditions need not be identical. Equal values may be shown once. Results filed as inconclusive are left out. Calls of active or inactive are those of the source. Unless noted, the call rests on the fitted dose curve; in most records, active means well fitted curve in the direction sought with a large enough effect; inconclusive means small, poorly fitted or top-dose-only effect, or another doubt; inactive means no such curve, though single readings can be large; an effect the other way counts as inactive or inconclusive.

Chain of Phospholipid hydroperoxide glutathione peroxidase GPX4 (Homo sapiens) (P36969 whole entry, looked up): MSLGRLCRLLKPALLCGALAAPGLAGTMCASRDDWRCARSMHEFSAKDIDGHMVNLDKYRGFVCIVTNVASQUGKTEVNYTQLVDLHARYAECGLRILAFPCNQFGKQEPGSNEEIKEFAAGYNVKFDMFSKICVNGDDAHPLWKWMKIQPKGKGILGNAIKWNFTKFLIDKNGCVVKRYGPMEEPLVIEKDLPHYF
Chain of Phenylethanolamine N-methyltransferase (Homo sapiens) (P11086 whole entry, looked up): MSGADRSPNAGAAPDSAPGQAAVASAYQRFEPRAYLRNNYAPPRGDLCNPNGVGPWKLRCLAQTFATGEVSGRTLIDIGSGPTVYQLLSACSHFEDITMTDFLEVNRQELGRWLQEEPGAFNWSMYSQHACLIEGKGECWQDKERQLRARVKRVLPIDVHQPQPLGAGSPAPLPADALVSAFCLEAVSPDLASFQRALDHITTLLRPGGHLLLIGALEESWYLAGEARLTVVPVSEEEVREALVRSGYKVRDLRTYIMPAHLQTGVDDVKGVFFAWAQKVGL
Chain of Nicotinamide N-methyltransferase (Homo sapiens) (P40261 whole entry, looked up): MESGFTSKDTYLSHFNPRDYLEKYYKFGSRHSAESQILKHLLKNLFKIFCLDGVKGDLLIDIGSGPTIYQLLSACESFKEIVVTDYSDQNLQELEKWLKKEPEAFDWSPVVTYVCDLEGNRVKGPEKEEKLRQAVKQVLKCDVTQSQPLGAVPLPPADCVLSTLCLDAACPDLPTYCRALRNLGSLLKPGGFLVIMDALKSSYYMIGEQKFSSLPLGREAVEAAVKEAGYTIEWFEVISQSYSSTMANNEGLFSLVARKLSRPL
Chain of Glutathione peroxidase 1 (Homo sapiens) (P07203 whole entry, looked up): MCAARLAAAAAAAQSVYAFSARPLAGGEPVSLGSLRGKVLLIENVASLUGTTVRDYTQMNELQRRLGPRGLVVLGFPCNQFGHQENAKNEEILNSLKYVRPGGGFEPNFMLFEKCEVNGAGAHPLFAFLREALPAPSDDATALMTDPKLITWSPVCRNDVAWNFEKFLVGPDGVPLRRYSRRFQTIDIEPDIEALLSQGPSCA
Chain of Catechol O-methyltransferase (Homo sapiens) (P21964 whole entry, looked up): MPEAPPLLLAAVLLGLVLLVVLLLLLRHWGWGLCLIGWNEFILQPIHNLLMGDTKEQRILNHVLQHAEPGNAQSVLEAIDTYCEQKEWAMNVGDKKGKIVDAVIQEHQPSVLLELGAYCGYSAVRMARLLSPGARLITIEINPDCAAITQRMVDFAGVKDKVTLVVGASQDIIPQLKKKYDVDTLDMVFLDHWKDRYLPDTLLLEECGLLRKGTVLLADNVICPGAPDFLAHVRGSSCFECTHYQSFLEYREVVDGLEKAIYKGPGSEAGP

For the molecule `COc1cc(N2CCC(N3CCN(C)CC3)CC2)ccc1Nc1ncc(Cl)c(-c2c[nH]c3ccccc23)n1`, the Potency was 1.84 µM (active) in experiment [1], 24.1 µM (active) in [3] and 1.68 µM (active) in experiment [9]. In addition, the activity in experiment [2] is -23.6%; in experiment [4], -32.6%; in experiment [5], -23.1%. The Potency result in [6], in experiment [7], in experiment [8] and in experiment [10] was “inactive” in each case.
As to `CCC(C(=O)O)c1ccc(N2Cc3ccccc3C2=O)cc1` (stereo unspecified), the Potency result in experiment [1] is “inactive”.
Turning to `CCOc1cc2ncc(C#N)c(Nc3ccc(F)c(Cl)c3)c2cc1NC(=O)/C=C/CN(C)C`, the Potency in [1] is 1.03 µM (active) and 590 nM (active); in experiment [3] it was 4.82 µM (active); in experiment [12], 14.5 µM (active). The figures for the activity in [2], in [4] and in experiment [5] were -96.3%, -82.7% and -97.3%, respectively. The Potency entry in experiment [11], in [6], in experiment [7], in experiment [8], in experiment [9] and in experiment [10] was “inactive” in each case. Further, the Potency result in [13] was “inactive”.
As to `CC1(C)CC[C@]2(C(=O)O[C@@H]3O[C@H](CO)[C@@H](O)[C@H](O)[C@H]3O)CC[C@]3(C)C(=CCC4[C@@]5(C)C[C@@H](O)[C@H](O)[C@@](C)(CO)C5CC[C@]43C)C2[C@@H]1O` (stereo partly specified), the Potency result in experiment [1], in experiment [6], in experiment [7], in [8], in experiment [10] and in experiment [13] was “inactive” in each case. Moreover, the activity in experiment [2] is -79.9%; in [4], -4%; in experiment [5], -1.38%. The activity change, negative = inhibition in experiment [3] is -0.535% [at 19.1 µM]. Moreover, the Potency in experiment [9] is 3.16 µM (active).
For the molecule `CCN1CCN(Cc2ccc(Nc3ncc(F)c(-c4cc(F)c5nc(C)n(C(C)C)c5c4)n3)nc2)CC1`, the Potency is 649 nM (active) and 417 nM (active) in experiment [1]; 15.2 µM (active) in [3]. Also, the activity in [2] was -78.7%; in experiment [4] it was -61.4%; in [5] it was -75%. For the same molecule, the Potency entry in experiment [6], in [7], in experiment [8], in experiment [9] and in [10] was “inactive” throughout.
With `c1cn2cc(-c3ccc4cn[nH]c4c3)nc(Nc3ccc(N4CCOCC4)cc3)c2n1`, the Potency in experiment [1] was 0.409 µM (active); in [3], 21.5 µM (active); in [8], 0.0536 µM (active). For the same molecule, the activity in experiment [2] was -53.7%; in experiment [4], -49.6%; in experiment [5], -53.5%. The Potency entry in experiment [6], in experiment [7], in experiment [10] and in experiment [13] was “inactive” throughout.
Consider `CCS(=O)(=O)N1CCN(c2ccc(Nc3ncc(C(N)=O)c(NC4CC4)n3)cc2)CC1`, for which the Potency in experiment [1] was 258 nM (active) and 417 nM (active); in [9], 2.99 µM (active). In addition, the figures for the activity in [2], in [4] and in experiment [5] were -6.02%, -70.8% and -8.46%, respectively. In experiment [3], the activity change, negative = inhibition worked out at 0%. Besides, the Potency entry in experiment [6], in experiment [7], in experiment [8], in experiment [10] and in [13] was “inactive” each time.
For `C=C(C)C(=O)OC1CC2(C)OC(=CC2=O)C(=C)CC2OC(=O)C(COC)C12` (stereo unspecified), the Potency in [1] was 1.79 µM (active); in experiment [8], 10.5 µM (active). Also, the activity in [2] is -94%; in experiment [4], -5.26%; in [5], -4.08%. Also, the activity change, negative = inhibition in [3] was -5.17%. Besides, the Potency entry in experiment [6], in experiment [10] and in experiment [13] was “inactive” in each case.
For the molecule `C/C=C/c1cc(OC)c2c(c1)[C@@H](C)[C@@H](c1ccc(O)c(OC)c1)O2`, in experiment [1], the Potency was 14.2 µM (active). Moreover, the results for the activity in experiment [2], in experiment [4] and in [5] were -61.3%, -7.01% and -5.03%, respectively. For the same molecule, in experiment [3], the activity change, negative = inhibition was -6.75%. For the same molecule, the Potency entry in experiment [6], in experiment [7], in experiment [8], in experiment [9], in [10] and in experiment [13] was “inactive” each time.
